Measured values as given in PubChem BioAssay (NCI).
The panel holds about 83,000 compounds, 20% with a hit somewhere; the sample as a whole holds those more often.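 A percent growth of 40 corresponds to 60% growth inhibition; 0 means no net growth; -100 means all cells died. Active threshold: below 10.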 Activity calls are given as the source filed them.

system: SNB-19 CNS; assay: NCI-60 one-dose screen, 48 h (100 = growth as untreated, 0 = no growth, -100 = all killed); conditions: 10 µM unless noted
Method: Growth inhibition of the SNB-19 human tumor cell line is measured as a screen for anti-cancer activity. Cells are grown in 96 well plates and exposed to the test compound for 48 hours. Compounds are tested at a single concentration, which is 10^-5 M for most compounds. The reported endpoint is percent growth (GI% or GIPRCNT), where numbers from 0 - 100% represent growth inhibition, and numbers from -100% - 0 represent cell death. For example, a value of 40 represents 60% growth inhibition. A value of 0 means no net growth occurred over the course of the experiment. A value of -40 indicates 40% of cells at the beginning of the experiment died by the end of the experiment. A value of -100 means all cells are dead at the end of the experiment.
NCI-60 Human Tumor Cell Lines Screen was performed using the standard one-dose NCI protocol, which is described in more detail at https://dtp.cancer.gov/discovery_development/nci-60/default.htm.
Compounds with GIPRCNT values below 10 were considered active. Activity score was based on GIPRCNT using the following formula: […]
Score is 0 for GIPRCNT values of 100 or above, 50 for GIPRCNT values of 0, and 100 for GIPRCNT values of -100.

| SMILES | growth |
| --- | --- |
| O=C(CCCCCCCn1cc(-c2cccnc2)nn1)Nc1ccccc1-c1ccccc1 | 48.2% (inactive) |
| Clc1cnc(Nc2ccc(OCCN3CCCC3)cc2)nc1NCc1ccco1 | 38.6% (inactive) |
| O=C1/C(=C/c2ccc([N+](=O)[O-])cc2)COc2ccc(O)c(O)c21 | 15% (inactive) |
| Nc1nc(N)c(-c2ccc(Cl)cc2)c(/C=C/c2ccc([N+](=O)[O-])cc2)n1 | 75% (inactive) |
| CCc1nc2ccccc2[nH]1 | 98.3% (inactive) |
| Nc1ccc2c(S(=O)(=O)O)ccc(S(=O)(=O)O)c2c1 | 93.5% (inactive) |
| COc1ccc(C(=O)/C=C/c2cc3c(c(OC)c2)OCC(=O)N3)cc1 | 76.1% (inactive) |
| O=C(/C=C/c1ccccc1)c1ccc2ccccc2c1 | 99.3% (inactive) |
| Cn1ccc(Cc2cnc(N)s2)n1 | 98.9% (inactive) |
| CCn1c(Sc2nnc(NC(=O)CCN3CCCC3)s2)nc2c1c(=O)n(C)c(=O)n2C | 104% (inactive) |
| O=C(NCc1cccnc1)c1cc(-c2csc3c(=O)cc(N4CCOCC4)oc23)cc2c1OCCO2 | 47.5% (inactive) |
| CCOC(=O)c1nnn(C(Cc2ccccc2Cl)C(=O)OCC)c1C (stereo not given) | 104% (inactive) |
| C=C(C)[C@@H]1CC[C@]2(CO)CC[C@]3(C)[C@H](CC[C@@H]4[C@@]5(C)C=C(C#N)C(=O)C(C)(C)[C@@H]5CC[C@]43C)[C@@H]12 | 18.5% (inactive) |
| N#Cc1c(N)nc2c(nnn2-c2cccc(Br)c2)c1N | 95.9% (inactive) |
| C=C1C(=O)O[C@H]2[C@H]1CC/C(C(=O)NCCCCCCCCNC(=O)/C1=C/CC[C@@]3(C)O[C@H]3[C@H]3OC(=O)C(=C)[C@@H]3CC1)=C\CC[C@@]1(C)O[C@@H]21 | 99.3% (inactive) |
| O=[N+]([O-])c1cccc(/C=C/c2ccccn2)c1 | 74.5% (inactive) |
| Cc1cc(Cl)nc(N(CCCNc2ccnc3cc(Cl)ccc23)Cc2ccccn2)n1 | 66.5% (inactive) |
| C=C1C(=O)O[C@H]2[C@H]1CC/C(COC(=O)/C=C\C(=O)NCc1ccc(Cn3c(=O)sn(CCCI)c3=O)cc1)=C\CC[C@@]1(C)O[C@@H]21 | 1.92% (active) |
| O=c1[nH]nc(-c2ccc(Cl)cc2)cc1Cc1ccccc1 | 101% (inactive) |
| COc1ccc(/C=N/NC(=O)Cn2c(-c3ccc(S(C)(=O)=O)cc3)nc3cc(Cl)ccc32)cc1 | 21.6% (inactive) |

| SMILES | growth |
| --- | --- |
| CCCCCCCCc1cc[n+](CC(=O)c2ccc(Br)cc2)cc1 | 35.3% (inactive) |
| O=C1NCC(=O)N(Cc2ccco2)[C@H]1Cc1ccccc1 | 94.5% (inactive) |
| CC(C)(O)c1cccc(F)c1 | 97.6% (inactive) |
| Cc1nn(Cc2ccccc2)cc1C(=O)Nc1sc2c(c1C(N)=O)CCC(=O)C2 | 63% (inactive) |
| c1ccc([P+](CCCc2n(Cc3ccc4ccccc4c3)c3ccccc3[n+]2Cc2ccc3ccccc3c2)(c2ccccc2)c2ccccc2)cc1 | 38.5% (inactive) |
| CN1CCN(C(=O)[C@]23CCC(C)(C)C[C@@H]2C2=CC[C@@H]4[C@@]5(C)Cc6c([nH]c7ccccc67)C(C)(C)[C@@H]5CC[C@@]4(C)[C@]2(C)CC3)CC1 | 91.8% (inactive) |
| Clc1ccc2c(NCCCN3CCN(c4nc(N5CCOCC5)nc5ccccc45)CC3)ccnc2c1 | 21.7% (inactive) |
| Cn1ccnc1C(=O)/C=C/c1ccc(C(=O)Nc2ccc(S(F)(F)(F)(F)F)cc2)cc1 | 9.4% (active) |
| COc1ccc(/C=C2\COc3ccc(O)cc3C2=O)c(OC)c1 | 55.3% (inactive) |
| C[C@@H]1C(=O)N(C[C@H](Cc2ccccc2)N(Cc2ccccc2)Cc2ccccc2)[C@]1(Cc1ccccc1)C(=O)OC(C)(C)C | 66.9% (inactive) |
| O=C(C[C@@]1(O)C(=O)Nc2c(Cl)ccc(Cl)c21)c1ccc(C2CC2)cc1 | 36.8% (inactive) |
| COc1cc2c(cc1OC)-c1ccc3cc4c(cc3c1N(CCN1CCCC1)C2)OCO4 | -5.63% (active) |
| O=c1[nH]c(NCc2nnnn2-c2ccc(Br)cc2)nc2sc3c(c12)CCCC3 | 96.1% (inactive) |
| COC1(CC[C@@H](C)COC2OC(CO)C(O)C(O)C2O)O[C@H]2C[C@H]3[C@@H]4CC=C5C[C@@H](OC6OC(CO)C(OC7OC(C)C(O)C(O)C7O)C(O)C6OC6OC(C)C(O)C(O)C6O)CC[C@]5(C)[C@H]4CC[C@]3(C)[C@H]2[C@@H]1C (stereo not given in full) | -64.1% (active) |
| Nc1ccn(C2OC(F)(CO)C(O)C2F)c(=O)n1 (stereo not given) | 36.8% (inactive) |
| O=C1Nc2ccccc2SC1c1ccccc1Cl (stereo not given) | 111% (inactive) |
| COc1cc(C2CC(c3ccc(Nc4nc(Nc5ccc(F)cc5)nc(Nc5ccc(Cl)cc5)n4)cc3)=NN2C(C)=O)cc(OC)c1OC (stereo not given) | 74.5% (inactive) |
| CC(=[N-])N1CCC[C@@H](Nc2c3ccccc3nc3ccccc23)C1.[Cl][Pt].[NH-]CCC[NH-] | 53.3% (inactive) |
| C/C(Cc1ccc(Cl)cc1)=C(/c1ccc(Cl)cc1)c1ccc(OCCN(C)C)cc1 | 69.4% (inactive) |
| COc1ccc(NC(=O)c2cccc(-c3cc(=O)c4c(O)c(OC)c(OC)cc4o3)c2)cc1 | 61.6% (inactive) |
